Source: PubChem
A selection: hits, their analogues and other compounds. The true share with any hit is near 12%.
Sfp inh: qHTS Assay for Inhibitors of Bacillus subtilis Sfp phosphopantetheinyl transferase (PPTase). Potency, µM, for inactives: largest response in the series, negative = inhibition, actives largely listed as inhibitors. Biochemical Sfp PPTase activity, qHTS. actives 3.5% (n = 310,000). AID 1490, 2009. 4'-phosphopantetheinyl transferase ffp (Bacillus subtilis), Q9F4F7;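 also: the enzyme is Sfp with the accession as filed and its product quenches rhodamine fluorescence; 0% = enzyme reaction without inhibitor and -100% = no enzyme wells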
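Reaction rates are the 30-min fluorescence difference (ex 525, em 598 nm) in wells containing 15 nM Sfp, 5 uM rhodamine-CoA and 12.5 uM BHQ-2-YbbR at pH 7.6 with 10 mM MgCl2.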
HP1b chromo inh: HTS for Inhibitors of HP1-beta Chromodomain Interactions with Methylated Histone Tails; Chromobox protein homolog 1 (Homo sapiens), P83916; AlphaScreen HP1-beta / biotin-H3K9me3 peptide binding; Potency, µM (titrated, usually from 114 µM), for inactives: at the top dose activity change, negative = inhibition, actives largely listed as inhibitors; actives 0.56% (n = 390,000); AID 540317, 2011; also: nearly all actives have a fitted effect of over 70% in size
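Compound inhibition of the preformed complex between 50 nM HP1-beta and 50 nM biotinylated H3K9me3 peptide was read by AlphaScreen. Buffer was PBS pH 7.4 with 0.01% Tween-20. Incubations ran 30 min at room temperature, with 10 ug/mL donor/acceptor beads.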
JMJD2A Tudor: qHTS Assay for Inhibitors of JMJD2A-Tudor Domain | Lysine-specific demethylase 4A (Homo sapiens), O75164 | AlphaScreen JMJD2A-Tudor / H3K4me3 peptide binding | Potency, µM (top dose mostly 114 µM), without a hit: at the top dose activity change, negative = inhibition, hits mostly inhibitors | actives 4.4% (n = 390,000); also: % is scaled to controls: 0 for no effect and ±100 for the full control effect; nearly all actives have a fitted effect of over 50% in size
G9a inh: qHTS Assay for Inhibitors of Histone Lysine Methyltransferase G9a; Histone-lysine N-methyltransferase EHMT2 (Homo sapiens), Q96KQ7; G9a H3K9 monomethylation, AlphaScreen, 2 h; Potency, µM (doses to about 102 µM), without a hit: at the highest dose activity, negative = inhibition, usual class: inhibitors; actives 8.8% (n = 350,000); also: % is scaled to controls: 0 for no effect and ±100 for the full control effect; nearly all actives have a fitted effect of over 75% in size
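Quantitative HTS format: methyltransferase activity on a biotin-tagged H3K9 peptide is measured by AlphaScreen, using a rabbit anti-monomethyl-H3K9 antibody with streptavidin donor and anti-IgG acceptor beads. Final levels are 20 nM enzyme, 500 nM peptide, 20 uM SAM; 2 h RT.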
BAZ2B inh: qHTS Assay for Inhibitors of BAZ2B | Bromodomain adjacent to zinc finger domain protein 2B (Homo sapiens), Q9UIF8 | AlphaScreen BAZ2B-H3K14Ac peptide displacement | Potency, µM (series often up to 114 µM), for the others: at the highest dose activity change, negative = inhibition, hits mostly inhibitors | actives 4.4% (n = 360,000); also: % is scaled to controls: 0 for no effect and ±100 for the full control effect; nearly all actives have a fitted effect of over 60% in size
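Protein-peptide AlphaScreen: BAZ2B 50 nM, b-H3K14Ac 50 nM, 1x PBS pH 7.4 + 0.01% Tween-20. Preincubation 30 min RT; cpd 30 min RT (top 110 uM); beads 20 min RT, light-protected.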
L3MBTL1 inh: qHTS Assay for the Inhibitors of L3MBTL1 | Lethal(3)malignant brain tumor-like protein 1 (Homo sapiens), Q9Y468 | AlphaScreen L3MBTL1–H3K9me1 peptide binding | Potency, µM (highest dose often 57.1 µM), for inactives: top-dose activity, negative = inhibition, usual class: inhibitors | actives 0.66% (n = 230,000) | AID 485360, 2010; also: % is scaled to controls: 0 for no effect and ±100 for the full control effect; nearly all actives have a fitted effect of over 60% in size
Target sequence (Q9Y468 whole entry, looked up): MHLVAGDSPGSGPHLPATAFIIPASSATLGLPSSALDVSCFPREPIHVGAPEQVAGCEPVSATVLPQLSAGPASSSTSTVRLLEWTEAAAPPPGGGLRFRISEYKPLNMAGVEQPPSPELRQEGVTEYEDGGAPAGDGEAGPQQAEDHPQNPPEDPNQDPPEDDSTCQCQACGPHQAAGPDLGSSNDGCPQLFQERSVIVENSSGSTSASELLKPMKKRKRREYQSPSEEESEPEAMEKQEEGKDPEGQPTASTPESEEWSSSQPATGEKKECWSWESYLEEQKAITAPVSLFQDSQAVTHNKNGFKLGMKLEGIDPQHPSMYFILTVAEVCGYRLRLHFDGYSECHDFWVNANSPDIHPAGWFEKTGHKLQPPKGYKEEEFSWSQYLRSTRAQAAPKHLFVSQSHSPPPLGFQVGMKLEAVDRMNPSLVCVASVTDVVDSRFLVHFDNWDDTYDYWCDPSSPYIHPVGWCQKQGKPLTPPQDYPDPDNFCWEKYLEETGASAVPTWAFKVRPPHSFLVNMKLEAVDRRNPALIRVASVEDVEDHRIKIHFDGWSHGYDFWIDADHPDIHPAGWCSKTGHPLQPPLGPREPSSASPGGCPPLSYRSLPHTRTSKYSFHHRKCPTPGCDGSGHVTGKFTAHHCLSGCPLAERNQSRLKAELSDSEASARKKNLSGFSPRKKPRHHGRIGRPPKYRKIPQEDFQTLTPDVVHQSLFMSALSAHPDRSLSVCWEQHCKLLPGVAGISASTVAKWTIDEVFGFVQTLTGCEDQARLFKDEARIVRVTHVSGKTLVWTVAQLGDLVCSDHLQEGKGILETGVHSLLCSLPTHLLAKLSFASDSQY
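First, the protein-peptide complex forms for 30 min at room temperature (L3MBTL1 50 nM, biotinylated H3K9me1 peptide 75 nM). Next, compounds are pin-transferred and incubated 30 min. Finally, AlphaScreen beads are added and read after 30 min.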
* hit, by the source's call; [ ] = another dose, or the depositor's remark. Calls follow the shape of the dose curve; as a rule, active = well fitted curve in the direction sought with a large enough effect; inconclusive = small, poorly fitted or top-dose-only effect, or another doubt; inactive = no such curve, though single readings can be large; an effect the other way counts as inactive or inconclusive. Potency is read from the fitted curve at half-maximal effect.

How did COc1cc2nc(N(CCCN(C)C)C(=O)c3ccc(C(=O)c4ccccc4)cc3)sc2cc1OC do in these assays?
HP1b chromo inh: inconclusive; JMJD2A Tudor: inconclusive; G9a inh: 50µM*; BAZ2B inh: inconclusive; L3MBTL1 inh: -12%

How did O=C(/C=C/c1ccccc1)NCCO do in these assays?
Sfp inh: 16%; G9a inh: -9%[12.7 µM]

How did CCc1nn(CC(=O)NCCc2ccc(Cl)cc2)c(=O)c2cc3c(OC)cccc3n12 do in these assays?
HP1b chromo inh: 9%; JMJD2A Tudor: -17%; G9a inh: -6%[59 µM]; BAZ2B inh: -10%

How did COc1ccc(-c2nnc3ccc(SCC(=O)N4CCOCC4)nn23)cc1 do in these assays?
Sfp inh: -1%; HP1b chromo inh: 37%; JMJD2A Tudor: -8%; G9a inh: 22µM*; BAZ2B inh: 4%; L3MBTL1 inh: -11%

What do the screens show for `Cc1cc(F)c(Nc2ncnc3cc(OCc4ccccc4)ccc23)cc1O`?
Sfp inh: 7%; G9a inh: inconclusive

What do the screens show for `Cc1cc(C)c(OCCOCCN(C)C)c(Br)c1`?
Sfp inh: -43%; HP1b chromo inh: inconclusive; JMJD2A Tudor: 25µM*; G9a inh: 10µM*; BAZ2B inh: inconclusive; L3MBTL1 inh: -9%

What do the screens show for `Cc1ccc(CSc2cn(CC(=O)N3CCCCCC3)c3ccccc23)cc1`?
HP1b chromo inh: 23%; JMJD2A Tudor: -9%; G9a inh: -42%[59 µM]; BAZ2B inh: -15%

Results for COc1ccc(CN2CCN(C(=O)c3ccco3)CC2)cc1OCc1ccccc1 ?
Sfp inh: -17%; HP1b chromo inh: inconclusive; JMJD2A Tudor: inconclusive; G9a inh: 11µM*; BAZ2B inh: 56µM*; L3MBTL1 inh: -5%

What do the screens show for `Cc1cc(-c2ccccc2)nc(SCC(=O)c2cccc([N+](=O)[O-])c2)n1`?
Sfp inh: 17%; HP1b chromo inh: 0%; JMJD2A Tudor: -36%; G9a inh: -9%; BAZ2B inh: inconclusive; L3MBTL1 inh: -5%

What do the screens show for `Cc1ccc(NNC(=O)CCc2ccccc2)c(C)c1`?
Sfp inh: -1%; HP1b chromo inh: 29%; JMJD2A Tudor: 2%; G9a inh: 32µM*; BAZ2B inh: -5%; L3MBTL1 inh: -1%

What do the screens show for `CCC(=O)Nc1ccc(-c2nnc(SCC(=O)Nc3nccs3)n2C)cc1`?
Sfp inh: 8%; HP1b chromo inh: 27%; JMJD2A Tudor: 89µM*; G9a inh: 40µM*; BAZ2B inh: -5%; L3MBTL1 inh: 6%

What do the screens show for `CCN(CCn1cccn1)Cc1c(C(=O)N2CCCCCCC2)nc2ccc(Cl)cn12`?
Sfp inh: -16%; HP1b chromo inh: 22%; JMJD2A Tudor: -11%; G9a inh: 79µM*; BAZ2B inh: -22%; L3MBTL1 inh: -20%

How did O=C(c1cc(COc2ccc(F)cc2Cl)on1)N1CCCCCC1 do in these assays?
Sfp inh: 1%; HP1b chromo inh: 41%; JMJD2A Tudor: 16%; G9a inh: 90%; BAZ2B inh: 35%

What do the screens show for `Cc1ccc(CN=Cc2[nH]c3ccc(Br)c(Cl)c3c2O)cc1`?
Sfp inh: inconclusive; HP1b chromo inh: 45µM*; JMJD2A Tudor: 50µM*; G9a inh: 28µM*; BAZ2B inh: inconclusive

Results for COc1ccc2c(Sc3ccccc3)c(C(=O)NCCCN3CCCCC3)[nH]c2c1 ?
HP1b chromo inh: 0%; JMJD2A Tudor: inconclusive; G9a inh: inconclusive; BAZ2B inh: inconclusive

How did Cc1cc(C)nc(SCC(=O)NN=C2CCCC2)n1 do in these assays?
Sfp inh: 14%; HP1b chromo inh: inconclusive; JMJD2A Tudor: 18µM*; G9a inh: 12%[59 µM]; BAZ2B inh: -19%

What do the screens show for `Clc1cccc(OCCN2CCN(CCOc3cccc(Cl)c3)CC2)c1`?
Sfp inh: -7%; HP1b chromo inh: -6%; JMJD2A Tudor: inconclusive; G9a inh: inconclusive; BAZ2B inh: inconclusive; L3MBTL1 inh: -14%

What do the screens show for `COC(=O)c1[nH]c2cc(OC)ccc2c1N=CN(C)C`?
Sfp inh: -10%; HP1b chromo inh: 30%; JMJD2A Tudor: -15%; G9a inh: 40µM*; BAZ2B inh: -3%; L3MBTL1 inh: -5%

How did C/C(CCN1CCc2nc(-c3ccccc3)c(-c3ccccc3)cc2C1)=N\O[C@H](C)c1cn([C@H](CO)Cc2ccccc2)nn1 do in these assays?
Sfp inh: 4%; G9a inh: 50µM*; BAZ2B inh: -34%; L3MBTL1 inh: -12%

What do the screens show for `CCCCn1cc(S(=O)(=O)c2ccccc2)c(=O)c2cc(F)c(N3CCN(CCC)CC3)cc21`?
HP1b chromo inh: 35%; JMJD2A Tudor: -1%; G9a inh: 0%[59 µM]; BAZ2B inh: 3%

What do the screens show for `O=C/C(=C\Nc1ccc(S(=O)(=O)CCO)cc1)c1nc2cc(Cl)ccc2o1`?
Sfp inh: 1%; HP1b chromo inh: 56%; JMJD2A Tudor: -17%; G9a inh: 50µM*; BAZ2B inh: -29%; L3MBTL1 inh: -1%
